Assay outcomes as filed in PubChem BioAssay.
mHTT-CaM PPI inh: mHTT-calmodulin interaction abrogation. P42858. AlphaScreen His-mHTT/GST-CaM binding, luminescence. inhibition, % at 15 µM. 190,000 compounds, 3.6% hits. AID 1671202;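 also: 0% = both proteins with DMSO and 100% = one protein alone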
Pf apPOL inh: Pf-apPOL DNA polymerase inhibition; 210,000 compounds, 0.25% hits; inhibition, % at 10 µM; Recombinant Pf-apPOL, molecular beacon fluorescence, 1.5 h
Starred values were filed as active, the others as inactive; . = no result given. Rows were chosen to be rich in hits. Some 3.6% of all compounds tested hit in one or more screens of this group. Rule as the data show it: active = inhibition above about 50%; inactive = the rest.

SMILES	mHTT-CaM PPI inh	Pf apPOL inh
Oc1ccc(-c2[nH]ncc2-c2ccccc2)c(O)c1O	96*	-3
CCOc1ccccc1/C=C1/N=C(c2ccc(Br)cc2)OC1=O	-2	-3
NC(N)=Nc1nc(-c2ccccc2)c2ccccc2n1	73*	-2
O=C(c1ccc(F)cc1)N1CCCC2(CC(c3ccccc3)=CO2)C1 (centres undefined)	99*	-6
COc1ccc(NCc2ccccn2)cc1	.	-5
CCOc1ccc(-c2nnc(Nc3ccc(OC)c(C(=O)NC)c3)c3ccccc23)cc1	69*	8
Cc1nc2c(C(=O)NC3CCCCC3)cnn2c(C)c1Cc1ccc(Cl)cc1	-6	-2
O=C(/C=C/c1ccccc1)Nc1c2c(nn1-c1cccc(Cl)c1)CSC2	53*	-3
O=C1NC(=O)/C(=C/c2cc(Br)cc(Cl)c2O)S1	60*	-2
CCCCNC(=O)CSc1nc(NCCc2ccc(OC)c(OC)c2)c2ccccc2n1	10	-5
CN1CCc2c(sc3c2C(=O)NC(c2ccc(COc4ccc(Cl)c(Cl)c4)o2)N3)C1 (centres undefined)	81*	-10
O=C(Cn1ccc2sccc2c1=O)Nc1cccc(C(F)(F)F)c1	-8	4
CCOc1ccc(C(C)NC(=O)c2cc(NC(C)=O)cc3nc(C)ccc23)cc1 (centres undefined)	50	10
COc1ccc(C2=CC(c3ccccc3)n3nc(CCCO)nc3N2)cc1 (centres undefined)	17	-18
CCOc1ccccc1NC(=O)CN(c1ccc(F)cc1)S(C)(=O)=O	-4	66*
CC(C(=O)N1CCCCCC1)C1CCN(S(=O)(=O)c2ccc(Cl)s2)CC1 (centres undefined)	7	3
COc1ccc(-c2[nH]ncc2Oc2ccc(F)cc2)c(O)c1	44	0
CC(C)CC(C(=O)O)N1C(=O)C(=Cc2ccco2)SC1=S (centres undefined)	6	16
CC(=O)N1CCC(n2c(C)nc(C(=O)N3CCOCC3)c2C)CC1	-1	-3
Cc1[nH]c2ccccc2c1SCCNC(=O)c1c(F)cccc1F	12	-8
CCN1CCN(C(=O)c2ccn3c(-c4ccc(F)cc4)nnc3c2)CC1	-2	-2
C=CCNC(=O)c1oc2ccc(S(=O)(=O)N3CC(C)CC(C)C3)cc2c1C (centres undefined)	77*	-14
O=C(OCc1ccccc1)c1cc2cc([N+](=O)[O-])ccc2oc1=O	3	9
O=C(NCc1cccs1)Nc1nc(-c2ccccn2)cs1	100*	-7
O=C(NCC(F)(F)F)C1CCN(C(=O)c2cc(-c3cccs3)[nH]n2)CC1	-4	2
SMILES	mHTT-CaM PPI inh	Pf apPOL inh
CCNc1nc(-c2ccccc2)cs1	.	-12
c1cc(CNc2ccc3c(c2)CCC3)ccn1	35	-3
COc1ccc(C2/C=C\CN(C(=O)c3ccccc3)[C@@H](Cc3ccccc3)C(=O)N2Cc2ccc(F)cc2)cc1 (some centres undefined)	87*	-3
O=[N+]([O-])c1ccc(N2CCN(Cc3ccccc3)CC2)cc1NC1CC1	27	-7
CC(C)NC(=O)C1COc2ccc(NC(=O)C(C)C)cc2C1 (centres undefined)	-1	-4
CCCC(=O)NC(c1ccc(OC)cc1)c1ccc2cccnc2c1O (centres undefined)	100*	-3
CCC(=O)Nc1nc(C)c(-c2csc(Nc3ccccn3)n2)s1	41	0
Cc1c(F)cccc1NC(=O)C1CCc2sc(C(=O)N3CCCC3)cc2C1 (centres undefined)	0	0
Cn1c(=O)c2c(-c3ccccc3)n3c4ccccc4nnc3c2n(C)c1=O	0	-4
COc1ccc(C(=O)N2CCc3c(c(C(=O)NCc4ccccc4)nn3C)C2)cc1OC	75*	-10
COc1cccc(CNC(=O)C2CCc3sc(C(=O)N4CCOCC4)cc3C2)c1 (centres undefined)	6	-1
CN(C)CC1C(=O)N(c2ccccc2)N(c2ccccc2)C1=O	72*	-6
COc1ccc(CCNC(=O)C2CCN(c3nc4cccnc4s3)CC2)c(OC)c1	-10	-4
COc1ccc(NC(=O)C2CC(=O)N(c3ccccc3)C2)cc1 (centres undefined)	0	2
CCOc1cc(Nc2ccc(NC(=O)c3ccco3)cc2)nc(C)n1	4	-10
O=C(N1CCC(C(c2ccccc2)c2ccccc2)CC1)C(Cl)(Cl)Cl	.	-15
CCCn1cc(C2=CCN(S(=O)(=O)CCC)CC2)c2cccnc21	24	0
O=C(c1ccn2c(-c3ccccc3)nnc2c1)N1CCN(c2cccc(Cl)c2)CC1	34	0
Cc1ccc(C(=O)N2CCC(CCNS(=O)(=O)c3cc(C)c(C)cc3C)CC2)cc1	45	2
O=C(O)C1Nc2c(O)ccc(Br)c2C2C=CCC12 (centres undefined)	100*	-2
COc1ccc(-c2nc3ccccn3c2NC(=O)c2ccc(Cl)c([N+](=O)[O-])c2)cc1	49	3
CCN1CCC2(CC1)N=C(c1ccc(C)cc1)CC(c1cc(Br)ccc1O)N2 (centres undefined)	65*	-2
CN1C(=O)C(=CC2=Cc3ccccc3OC2)SC1=S	4	-2
CC(C)c1cc(C2CCCN2C(=O)Cc2cccs2)no1 (centres undefined)	-4	-1
CCC/C=C/c1ccc(CN2C(C)C(=O)N(Cc3cn(CCOCOC)nn3)CCS2(=O)=O)cc1 (centres undefined)	4	-16
SMILES	mHTT-CaM PPI inh	Pf apPOL inh
CCOc1ccc(NC(=O)COc2ccccc2)c([N+](=O)[O-])c1	23	-4
O=C(O)Cc1nc(-c2cccnc2)n[nH]1	-14	4
COc1cc(OC)cc(C(=O)N2CCc3c(c(C(=O)NCc4ccccc4)nn3C)C2)c1	75*	-3
CC(C)C(=O)NC(c1cccc([N+](=O)[O-])c1)c1ccc2cccnc2c1O (centres undefined)	100*	5
CCN(CC)c1ccc(NC(=O)c2ncn[nH]2)cc1	41	-2
Cn1nc(-c2nc(-c3ccccc3F)no2)c2c1CCN(C(=O)c1cccs1)C2	13	-3
Fc1ccc(C2CC(c3ccccc3OC(F)F)n3ncnc3N2)cc1 (centres undefined)	16	-3
CC1=C(C(=O)Nc2ccccn2)C(c2ccccc2)C2=C(CCCC2=O)N1 (centres undefined)	-1	52*
CCCCC1(CC(=O)Nc2ccc(F)cc2)C(=O)N(c2ccccc2)N(c2ccccc2)C1=O	98*	-1
NC(N)=Nc1nc(-c2ccc(O)c(O)c2)cs1	61*	-6
Cc1ccc2nc(NC(=O)C3CCN(S(=O)(=O)c4c(C)n[nH]c4C)CC3)sc2c1	2	-3
CCOc1ccc(NC(=O)C2CCCN(c3nnc4ccccn34)C2)cc1 (centres undefined)	5	-4
CS(=O)(=O)N(Cc1ccc(Cl)cc1)c1ccc(C(=O)Nc2ccc3c(c2)OCO3)cc1	8	89*
COc1ccc(NC(=O)N2CC3CCCN3c3ccccc32)c(OC)c1 (centres undefined)	90*	0
